Measurements as given in PubChem BioAssay AID2316 (Broad Institute, 2010).
In all, about 29,000 compounds went through this assay and fewer than 10 were called active. The list is a sample of the results. Unmarked numbers belong to inactive results. How the calls were made is not given here.

Assay: reversal of PD-1 mediated T-cell inhibition, primary screen, luminescence, primary human CD4 T cells, PD-L1 beads (AID 2316);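 further: 0% = median vehicle wells and 100% = positive control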
Details: CellTiter-Glo 96 h, active compounds read high

Compared with COc1ccc(NC(=O)Nc2cccc3c2O[C@H](CN(C)C(=O)Nc2ccc(F)cc2)[C@@H](C)CN([C@@H](C)CO)C3=O)cc1, COc1ccc(NC(=O)N(C)C[C@H]2Oc3c(NC(=O)Nc4cccc5ccccc45)cccc3C(=O)N([C@@H](C)CO)C[C@H]2C)cc1 is lower in activation: 1.83% for the first, 0.624% for the second.

First: COc1ccc(NC(=O)N(C)C[C@@H]2OCCCC[C@@H](C)Oc3ccc(NC(=O)NC4CCCCC4)cc3C(=O)N([C@H](C)CO)C[C@@H]2C)cc1
Second: C[C@@H]1CCCCO[C@@H](CN(C)C(=O)NC2CCCCC2)[C@@H](C)CN([C@H](C)CO)C(=O)c2cc(NC(=O)CCCCCC(=O)Nc3ccccc3N)ccc2O1
The activation of the first is higher: 0.764% for the first, 0.709% for the second.

First: CCOc1ccc(NC(=O)CSc2nccc(C)n2)cc1
Second: COc1ccc(Oc2ccc(NC(=O)CCC(=O)O)cc2)cc1
The activation of the first is higher: 1.48% for the first, 0.302% for the second.

Going from Cc1ccc(C)c(NC(=O)CSc2nc(C)nc3sc(C)c(C)c23)c1 to Cc1cc(C)c(C(=O)CSc2nc(C)cc(=O)[nH]2)c(C)c1, the activation rises from 0.586% to 1.17%.

Compared with CC(C)(C)c1ccc(S(=O)(=O)NCC(=O)Nc2ccc(F)cc2)cc1, Cc1ccc(S(=O)(=O)CCC(=O)Nc2ccc(Cl)cc2)cc1 is higher in activation: -2.51% for the first, 0.811% for the second.

Compared with COC(=O)c1c(NC(=O)COc2ccc(C(C)C)c(C)c2)sc2c1CCC2, COc1cccc2cc(C(=O)Nc3sc4c(c3C(N)=O)CCCCC4)c(=O)oc12 is higher in activation: 0.596% for the first, 3.77% for the second.

Compared with O=S(=O)(c1ccccc1)c1nc(-c2ccccc2F)oc1NCc1cccnc1, O=c1c2ccccc2nc(SCc2ccc(F)cc2)n1-c1ccccc1 is lower in activation: -0.501% for the first, -10.1% for the second.

Compared with COc1ccccc1N(CC(=O)Nc1ccc(C(F)(F)F)cc1)S(C)(=O)=O, CS(=O)(=O)N(CC(=O)Nc1cc(C(F)(F)F)ccc1Cl)c1ccc(Br)cc1 is lower in activation: 0.0709% for the first, -0.295% for the second.

Compared with C[C@@H]1CN([C@H](C)CO)C(=O)c2cccc(NC(=O)c3ccncc3)c2O[C@@H]1CN(C)C, C[C@H]1CN([C@@H](C)CO)C(=O)c2cccc(NC(=O)c3ccncc3)c2O[C@H]1CN(C)C is higher in activation: 0.1% for the first, 2.81% for the second.

First: Cc1ccc(S(=O)(=O)Nc2ccc3c(c2)CC(=O)N([C@H](C)CO)C[C@@H](C)[C@H](CN(C)S(=O)(=O)c2c(C)noc2C)O3)cc1
Second: Cc1ccc(S(=O)(=O)Nc2ccc3c(c2)C(=O)N([C@H](C)CO)C[C@H](C)[C@@H](CN(C)S(=O)(=O)c2cccs2)O3)cc1
The activation of the first is higher: 0.836% for the first, -1.04% for the second.

Compared with O=C(NCc1ccccn1)C(=O)Nc1cccc(Cl)c1Cl, CC(=O)c1cccc(NC(=O)CN(c2ccc(F)c(Cl)c2)S(C)(=O)=O)c1 is higher in activation: 2.26% for the first, 2.89% for the second.

First: COC1OC(O)C(O)C12CC[C@@]1(O2)[C@H](C)C[C@H]2OC(=O)[C@@]3(C)CCC[C@]1(C)C23 (stereo partly drawn)
Second: C[C@H]1CN([C@@H](C)CO)C(=O)c2cccc(NC(=O)C3CCOCC3)c2O[C@@H]1CN(C)C
The activation of the first is higher: 0.449% for the first, 0.0381% for the second.

Compared with Cc1ccc(C(=O)O)cc1S(=O)(=O)NCC1CCCO1 (stereo not drawn), CS(=O)(=O)N(CC(=O)Nc1ccc(F)c(Cl)c1)C1CCCCC1 is higher in activation: -0.751% for the first, 0.469% for the second.

First: COc1ccc(NC(=O)Nc2ccc3c(c2)CC(=O)N([C@@H](C)CO)C[C@H](C)[C@H](CN(C)C(=O)Nc2ccc4c(c2)OCO4)O3)cc1
Second: C[C@@H]1CN([C@H](C)CO)C(=O)c2cc(NC(=O)Nc3ccc4c(c3)OCO4)ccc2O[C@H]1CN(C)C(=O)Nc1ccccc1
The activation of the first is lower: 0.0102% for the first, 0.77% for the second.

Going from COc1ccc2nc3c(nc2c1)C(=O)c1ccccc1C3=O to CCCCCC(O)c1cccc(OCc2ccc3ccccc3n2)c1 (stereo not drawn), the activation rises from 0.69% to 5.54%.

Going from C[C@H](CO)N1C[C@H](C)[C@@H](CN(C)Cc2ccccc2)Oc2c(NC(=O)CCCCCC(=O)Nc3ccccc3N)cccc2C1=O to C[C@H]1CN([C@@H](C)CO)C(=O)Cc2cc(NC(=O)CCCCCC(=O)Nc3ccccc3N)ccc2O[C@H]1CN(C)C(=O)Nc1ccc(F)cc1, the activation rises from -2.46% to 0.894%.

First: Cc1ccc(S(=O)(=O)N(C)C[C@H]2Oc3ccc(NC(=O)Cc4cn(C)c5ccccc45)cc3CC(=O)N([C@@H](C)CO)C[C@H]2C)cc1
Second: COc1ccc(S(=O)(=O)Nc2ccc3c(c2)C(=O)N([C@H](C)CO)C[C@@H](C)[C@H](CN(C)S(=O)(=O)c2ccc(C)cc2)O3)cc1
The activation of the first is lower: -0.47% for the first, 0.261% for the second.

First: C/C=C(/C)C(=O)O[C@H]1CC(C)(C)C[C@H]2C3=CCC4[C@@]5(C)CC[C@H](O[C@@H]6O[C@H](C(=O)O)[C@@H](O[C@@H]7O[C@H](CO)[C@H](O)[C@H](O)[C@H]7O[C@@H]7O[C@H](CO)[C@@H](O)[C@H](O)[C@H]7O)[C@H](O)[C@H]6O[C@@H]6O[C@@H](C)[C@H](O)[C@@H](O)[C@H]6O)C(C)(C)C5CC[C@@]4(C)[C@]3(C)[C@@H](OC(C)=O)[C@@H](O)[C@@]12COC(C)=O (stereo partly drawn)
Second: C[C@@H]1CN([C@@H](C)CO)C(=O)Cc2cc(NC(=O)CCCCCC(=O)Nc3ccccc3N)ccc2O[C@@H]1CN(C)C(=O)NC1CCCCC1
The activation of the first is lower: -14.9% for the first, 0.434% for the second.

First: C[C@@H]1CCCCO[C@H](CN(C)Cc2ccncc2)[C@@H](C)CN([C@H](C)CO)C(=O)c2cc(NC(=O)CCCN(C)C)ccc2O1
Second: C[C@@H]1CN([C@H](C)CO)C(=O)c2cc(NC(=O)Cc3ccccc3)ccc2O[C@@H]1CN(C)CC1CCCCC1
The activation of the first is higher: 0.961% for the first, -0.76% for the second.

Compared with CS(=O)(=O)N(CC(=O)N1CCOCC1)c1ccc2c3c(cccc13)CC2, O=C(CN1CCOCC1)Nc1sc2c(c1C(=O)Nc1ccc(Br)cc1)CCC2 is lower in activation: 0.857% for the first, -2.1% for the second.

Going from COc1cc(C2OC(c3cc(OC)c(OC)c(OC)c3)C(C)C2C)cc(OC)c1OC (stereo not drawn) to COc1ccc(S(=O)(=O)N(C)CC(=O)Nc2cccc(C(F)(F)F)c2)cc1OC, the activation falls from 0.69% to -1.43%.

Going from Cc1noc(C)c1NC(=O)N(C)C[C@H]1Oc2ccc(NS(=O)(=O)c3ccc(F)cc3)cc2C(=O)N([C@@H](C)CO)C[C@H]1C to CC(C)NC(=O)N(C)C[C@@H]1Oc2ccc(NS(=O)(=O)c3ccccc3)cc2C(=O)N([C@@H](C)CO)C[C@H]1C, the activation falls from 2.2% to 1.49%.

Compared with CC(=O)Oc1ccc2occ(C(=O)c3cc4ccccc4o3)c2c1, COC(=O)c1ccc(C(=O)OC)c(NC(=O)COc2ccc(C)cc2)c1 is lower in activation: -0.284% for the first, -5.39% for the second.

Compared with Cn1nc(C(=O)O)c2ccccc2c1=O, CCCOC(=O)C1=C(C)N(CC)C(=O)NC1c1ccccc1Cl (stereo not drawn) is lower in activation: -0.137% for the first, -0.396% for the second.

Compared with O=C(O)C1CC=CCC1C(=O)Nc1ccc(C(=O)N2CCCCC2)c(Cl)c1 (stereo not drawn), C[C@@H]1CN([C@H](C)CO)C(=O)Cc2cc(NC(=O)C3CCCCC3)ccc2O[C@@H]1CN(C)Cc1ccc(C(F)(F)F)cc1 is lower in activation: 2.23% for the first, -3.12% for the second.

Compared with Cc1ccc(S(=O)(=O)N(C)C[C@@H]2Oc3c(NC(=O)C4CCCCC4)cccc3C(=O)N([C@H](C)CO)C[C@H]2C)cc1, Cc1noc(C)c1S(=O)(=O)N(C)C[C@@H]1Oc2c(NS(=O)(=O)c3cn(C)cn3)cccc2C(=O)N([C@H](C)CO)C[C@@H]1C is higher in activation: 1.48% for the first, 1.65% for the second.

Going from CC(C)CSc1nnc(CSCc2nc(-c3ccc(Cl)cc3)cs2)n1C to CC1=Nn2c(Cn3nnc4ccccc43)nnc2SC1, the activation falls from 1.7% to 0.665%.

First: O=C(Nc1ccc(C23CC4CC(CC(C4)C2)C3)cc1)c1cccs1
Second: CC(=O)c1cccc(NC(=O)CN(C2CCCCC2)S(=O)(=O)c2ccccc2)c1
The activation of the first is higher: 0.396% for the first, -2.41% for the second.

Going from C/C=C1\C2C=C(C)CC1(N)c1ccc(=O)[nH]c1C2 (stereo not drawn) to Cc1ccc(-n2c(C)nc3sc4c(c3c2=O)CCC4)cc1, the activation falls from 0.91% to -4.12%.

Going from C[C@@H]1CN([C@H](C)CO)C(=O)Cc2cc(NC(=O)Cc3ccccc3)ccc2O[C@@H]1CN(C)Cc1ccccc1 to CC(C)NC(=O)Nc1ccc2c(c1)C(=O)N([C@@H](C)CO)C[C@H](C)[C@@H](CN(C)C)O2, the activation falls from 1.25% to 0.0718%.

Compared with C[C@@H]1CN([C@@H](C)CO)C(=O)c2cc(NS(=O)(=O)c3ccc(Cl)cc3)ccc2O[C@H]1CN(C)S(=O)(=O)c1cn(C)cn1, COc1cc(C=Nc2ccc(Cl)cc2)ccc1OC(=O)/C=C/c1cccs1 is higher in activation: -1.79% for the first, -0.177% for the second.

CCO/C([O-])=N\c1c[n+](N2CCOCC2)no1 showed an activation of 0.71%.
